# BAZ2B block – BAZ2B (human) inhibition; AlphaScreen BAZ2B-H3K14Ac peptide displacement; Potency, µM (titrated, usually from 114 µM), for the others: top-dose activity change, negative = inhibition, hits mostly inhibitors; 360,000 tested, 4.4% active; further: on the % scale 0 is the no-effect control and ±100 the full control effect; nearly all actives have a fitted effect of over 60% in size
#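 Multi-concentration screen (max 110 uM) measuring displacement of acetylated histone H3 peptide from BAZ2B by AlphaScreen, using 50 nM protein, 50 nM peptide and 10 ug/mL streptavidin donor plus Ni-chelate acceptor beads.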
# VDR inhibitor – vitamin D3 receptor (human) inhibition | P11473 | VDR-SRC2-3 peptide fluorescence polarization, 2 h | Potency, µM, inactives show max response, negative = inhibition, hits mostly inhibitors | 400,000 tested, 0.93% active; further: on the % scale 0 is the no-effect control and ±100 the full control effect
# Target sequence (P11473 whole entry, looked up): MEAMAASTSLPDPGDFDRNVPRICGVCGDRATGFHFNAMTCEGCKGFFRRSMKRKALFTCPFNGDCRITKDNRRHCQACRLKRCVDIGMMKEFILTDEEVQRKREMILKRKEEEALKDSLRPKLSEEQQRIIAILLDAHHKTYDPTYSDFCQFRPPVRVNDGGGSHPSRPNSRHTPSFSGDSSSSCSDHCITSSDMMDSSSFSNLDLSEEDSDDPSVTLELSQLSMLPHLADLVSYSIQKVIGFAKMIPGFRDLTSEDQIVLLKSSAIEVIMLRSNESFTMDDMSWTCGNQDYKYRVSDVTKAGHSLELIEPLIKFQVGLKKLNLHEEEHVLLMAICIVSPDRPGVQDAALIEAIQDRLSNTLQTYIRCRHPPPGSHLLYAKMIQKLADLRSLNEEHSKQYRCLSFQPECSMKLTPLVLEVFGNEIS
#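 Compounds are added to VDR with labelled SRC2-3 coactivator peptide and held 2 h at room temperature. Inhibition of the VDR–peptide interaction is then read as a change in fluorescence polarization.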
# L3MBTL1 inh – L3MBTL1 (human) inhibition | Q9Y468 | AlphaScreen L3MBTL1–H3K9me1 peptide binding | Potency, µM (doses to about 57.1 µM), for inactives: top-dose activity, negative = inhibition, usual class: inhibitors | 230,000 tested, 0.66% active | AID 485360; further: on the % scale 0 is the no-effect control and ±100 the full control effect; nearly all actives have a fitted effect of over 60% in size
#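 L3MBTL1 (50 nM) pre-complexed 30 min with biotinylated H3(1-15)K9me1 peptide (75 nM), then compounds added for 30 min at room temperature; AlphaScreen streptavidin donor/nickel chelate acceptor beads (10 ug/mL final) read after 30 min dark incubation.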
# JMJD2A Tudor – inhibitors of human JMJD2A Tudor domain. Potency, µM (highest dose often 114 µM), without a hit: at the highest dose activity change, negative = inhibition, most hits filed as inhibitors. 390,000 tested, 4.4% active. O75164. AlphaScreen JMJD2A-Tudor / H3K4me3 peptide binding; further: on the % scale 0 is the no-effect control and ±100 the full control effect; nearly all actives have a fitted effect of over 50% in size
# PLK1 PBD block – inhibitors of human PLK1 polo-box domain binding. P53350. AID 720504. Plk1 PBD binding of FITC phosphopeptide, fluorescence polarization. Potency, µM, without a hit: max response, negative = inhibition, hits mostly inhibitors. 360,000 tested, 2.8% active; further: series mostly up to about 57 µM; on the % scale 0 is the no-effect control and ±100 the full control effect; nearly all actives have a fitted effect of over 65% in size
# HP1b chromo inh – inhibitors of HP1-beta chromodomain binding to methylated histone tails. P83916. AlphaScreen HP1-beta / biotin-H3K9me3 peptide binding. Potency, µM (titrated, usually from 114 µM), inactives show top-dose activity change, negative = inhibition, actives largely listed as inhibitors. 390,000 tested, 0.56% active. AID 540317; further: nearly all actives have a fitted effect of over 70% in size
# Target sequence (P83916 whole entry, looked up): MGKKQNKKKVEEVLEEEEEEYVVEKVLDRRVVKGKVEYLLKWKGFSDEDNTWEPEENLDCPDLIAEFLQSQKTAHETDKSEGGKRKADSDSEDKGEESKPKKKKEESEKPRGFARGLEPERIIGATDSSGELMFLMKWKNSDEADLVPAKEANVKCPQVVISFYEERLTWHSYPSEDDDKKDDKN
#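 AlphaScreen: HP1-beta (50 nM) preformed 30 min with biotin-H3(1-18)K9me3 peptide (50 nM) in PBS pH 7.4, 0.01% Tween-20. Compound added for 30 min at RT, then streptavidin donor/nickel chelate acceptor beads (10 ug/mL) for 30 min.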
# Numbers without * were called inactive; u = inconclusive; x = no result given; [ ] = remark or other dose. An excerpt weighted towards active compounds, which were near 6.9% of everything screened. The call rests on the fitted dose curve; in most records, active means well fitted curve in the direction sought with a large enough effect; inconclusive means small, poorly fitted or top-dose-only effect, or another doubt; inactive means no such curve, though single readings can be large; an effect the other way counts as inactive or inconclusive. Potency means the concentration at half of the fitted maximal effect.
SMILES,BAZ2B block,VDR inhibitor,L3MBTL1 inh,JMJD2A Tudor,PLK1 PBD block,HP1b chromo inh
O=C(O)CNc1cccc(-c2nn3c(=O)cc(N4CCNCC4)nc3s2)c1,x,x,x,-18%,x,x
COc1ccc(-c2ccc(-c3nc4ccc(C)cn4c3NC3CCCCC3)cc2OC)cc1,45µM*,-5%,-18%,40µM*,4%,-16%
S=c1[nH]nc2ccccn12,x,u,x,6.3µM*,u,u
COC(=O)C1OC(=O)C2OC23[C@]2(C)C(OC(C)=O)CC4C(C)(C)C(=O)CC[C@]4(C)C2CC[C@@]13C (some centres undefined),x,-7%,x,x,x,x
CC(NC(=O)CCn1c(=S)[nH]c2ccsc2c1=O)c1ccccc1 (centres undefined),3%,-3%,x,-25%,-11%,20%
CCn1cc(CNC(=O)c2ccc(OC3CCN(Cc4ccccn4)CC3)cc2)cn1,-15%,31%,x,-24%,u,25%[57 µM]
COc1ccc(C2=NCCc3cc(OC)c(OC)cc32)cc1OC,-4%,8%,7%,-5%,0%,31%
Cc1ccc(C(=O)N/N=C\c2ccccn2)cn1,u,-11%,2%,79µM*,-6%,12%
CC(C)c1ccc(S(=O)(=O)/N=C2\C=C(NS(=O)(=O)c3ccccc3)C(=O)c3ccccc32)cc1,7.1µM*,79µM*,x,28µM*,24µM*,20µM*
Cc1c(Nc2cc(Cl)c3nonc3c2[N+](=O)[O-])c(=O)n(-c2ccccc2)n1C,-20%,u,x,-9%[11.4 µM],1.2µM*,-24%
CCOC(=O)CNC(=O)N1[C@H](c2cccs2)[C@@H](C)C(=O)[C@@H](C)[C@@H]1c1cccs1,12%,9%,x,-15%,x,39%
CCOC(=O)[C@H]1NN=C(C(=O)OC)[C@@H]1c1ccccc1,-24%,u,-3%,-33%[57.1 µM],38µM*,8%
COC(=O)C1(CO)NC(c2cccs2)C2C(=O)N(c3ccccc3)C(=O)C21 (centres undefined),9%,18%,8%,-30%[57.1 µM],27µM*,-11%
O=[N+]([O-])c1ccccc1OCCCn1cnc2ccccc21,22µM*,-14%,1%,0.79µM*,1%,u
CCOC(=O)c1cccc(NC(=O)C2CCCN(S(=O)(=O)c3cc(Br)cc4c3N(C(=O)CC)CC4)C2)c1 (centres undefined),-4%,2%,x,-15%,x,-7%
O=C1CS/C(=N/N=C/c2ccccc2)N1Cc1ccco1,-11%,-9%,0%,-17%,-12%,8%
Cc1cccc(OCCCCn2nnc3sc4c(c3c2=O)CCC(C)C4)c1 (centres undefined),u,13%,x,71µM*,x,61%
NN1C(=O)NC(c2ccccc2)(c2ccccc2)C1=O,-5%,-10%,x,25µM*,0%,29%
CCN(C(=O)CCc1nnc2ccc(NCc3ccco3)nn12)c1ccccc1,-28%,10%,x,u,-7%,13%
CC(C)(CNc1ccc(C(F)(F)F)cc1[N+](=O)[O-])N1CCOCC1,u,-3%,x,u,-8%,-11%
Cc1ccc2nc(NC(=O)CNS(=O)(=O)c3ccc(Br)s3)sc2c1,-15%,14%,3%,50µM*,-8%,6%
O=C(CCl)N1c2ccccc2SCC1c1ccccc1 (centres undefined),-38%,u,x,4%,3µM*,91%
Cc1cc(C(=O)COC(=O)c2ccc(O)cc2)c(C)n1Cc1ccco1,50µM*,-17%,-17%,u,-9%,u
CCC/C(=N/NC(=O)c1nnn(-c2nonc2N)c1CN1CCCCC1)c1ccccc1,x,-25%,x,u,27µM*,21%
COc1ccc(C(=O)/C(=C\c2ccco2)N2C=CC=CC2=C(C#N)C#N)cc1,-13%,40µM*,-4%,-34%,21µM*,8%
SMILES,BAZ2B block,VDR inhibitor,L3MBTL1 inh,JMJD2A Tudor,PLK1 PBD block,HP1b chromo inh
CCOc1ccc(S(=O)(=O)N(C)CC(=O)NCc2ccccn2)cc1Cl,3%,-9%,x,-11%,-5%,36%
Cc1cc2c(s1)c1cnn(Cc3ccc4ccccc4c3)c(=O)c1n2C,x,x,x,-19%,x,x
O=C(O)c1ccccc1N=Nc1ccc(O)cc1,x,u,x,u,30µM*,23%
Cc1c(NC(=O)CSc2ccc(Cl)cc2)cccc1-c1nc2cc(Cl)ccc2o1,1%,-17%,6%,-15%,-3%,17%
COc1ccc(CNCCSc2nnnn2-c2ccccc2)c(OC)c1,-14%,4%,x,-18%,x,11%
C=CCn1c(SCC(=O)NCCOC)nc2scc(-c3ccco3)c2c1=O,u,-9%,-9%,79µM*,u,2%
COc1ccccc1Cc1c(-c2ccco2)nc2ccc(Br)cn12,x,x,x,x,13µM*,x
CCOc1ccc(NC(=O)Cn2c(=O)n(CCc3ccccc3)c(=O)c3c4c(sc32)CN(C(C)=O)CC4)cc1,4%,-4%,x,5%,x,45%
CN(C)CCNC(=O)c1cccc(NS(=O)(=O)c2ccc(Cl)c(Cl)c2)c1,x,26%,1%,-4%,-21%,13%
Cc1cc(C)cc(OCC(=O)N(Cc2ccccc2)C2CCS(=O)(=O)C2)c1 (centres undefined),10%,9%,x,-10%,-3%,9%
CC(=O)c1sc(NC(=O)CCCOc2ccc(Cl)cc2)nc1C,79µM*,-13%,6%,-19%,-7%,28%
Cc1ccc2nc(/C(C#N)=C\c3ccc(N4CCCCC4)c([N+](=O)[O-])c3)[nH]c2c1,45µM*,-5%,x,5.6µM*,-18%,u
CCOC(=O)N1CCN(C(=O)CSCC(=O)N=c2sc3ccccc3n2C)CC1,2%,8%,x,-20%,-10%,22%
O=C1Nc2ccccc2-c2nnnn2C1N1CCCCC1 (centres undefined),x,x,x,x,-4%,x
CC(=O)N1CCC(C(=O)N2CCN(S(=O)(=O)c3ccc(F)cc3)CC2)CC1,-33%,-17%,x,-1%,-7%,-4%
COc1ccc(NC(=O)CNC(c2ccccc2)c2ccccc2)cc1,79µM*,0%,3%,20µM*,6%,u
O=C(CSc1nnc2c(n1)[nH]c1ccccc12)Nc1ccc(N2CCOCC2)cc1,-31%,4%,57%,32µM*,u,0%
CC(=O)Nc1cccc(C)c1,-5%,-14%,-7%,-11%,3%,39%
COc1ccc(N2CCN(CC(=O)c3ccccc3)CC2)cc1,-21%,-1%,x,u,u,-2%
CCOc1ccc(Nc2ccnc3cc(Cl)ccc23)cc1,-9%,10%,x,-17%,-5%,26%
C[C@H]1CN([C@@H](C)CO)C(=O)CCCn2cc(nn2)CO[C@@H]1CN(C)C(=O)Nc1ccc2c(c1)OCCO2,x,x,x,x,-27%,x
Cn1cccc1/C=C1\SC(=S)N(NC(=O)c2ccccc2)C1=O,40µM*,0%,-12%,u,39%,u
